Activity calls are given as the source filed them. The calls were made as follows: active = hit-call score of the fitted dose curve at least 0.9, where 1 is the maximum; inactive = score below 0.9.
Test: BSK_3C_TissueFactor: BioMAP Diversity Plus: 3C Assay for Tissue Factor Biomarker Activity (AID 2282997)
Details: BioMAP 3C HUVEC, tissue factor biomarker readout; actives raise or lower the signal
Description: BSK_3C is a cell-based, multiplexed-readout assay that uses umbilical vein endothelium, a human vascular primary cell, with measurements taken at 24 hours after chemical dosing in a 96-well plate.BSK_3C_TissueFactor is an assay component measured in the BSK_3C assay. It measures Tissue Factor antibody related to regulation of gene expression using ELISA technology.Data from the assay component BSK_3C_TissueFactor was analyzed into 1 assay endpoint. This assay endpoint, BSK_3C_TissueFactor, was analyzed with bidirectional fitting relative to DMSO as the negative control and baseline of activity. Using a type of binding reporter, gain or loss-of-signal activity can be used to understand changes in the signaling as they relate to the gene F3. Furthermore, this assay endpoint can be referred to as a primary readout, because this assay has produced multiple assay endpoints where this one serves a signaling function. To generalize the intended target to other relatable targets, this assay endpoint is annotated to the cytokine intended target family, where the subfamily is coagulation factor.
The levels of cell surface (or secreted, indicated by the prefix "s") biomarker endpoints were measured by ELISA. Overt cytotoxicity to cells in confluent adherent cultures (all systems other than the BT system) was assessed by measuring total protein levels using sulforhodamine B (SRB) staining in parallel cultures at the time of biomarker measurements, indicated as SRB endpoints. For proliferation assays for adherent cell types, individual cell types are cultured at sub-confluence and relative cell numbers quantified by SRB staining at time points optimized for each system (48 h: 3C and CASM3C systems; 72 h: BT and HDF3CGF systems; 96 h: SAg system). SRB was performed by staining cells with 0.1% SRB after fixation with 10% TCA and reading wells at 560 nm.Viability and proliferation of PBMC (T cells) was quantified by Alamar Blue reduction for the SAg and BT systems. For PBMC viability (referred to as PBMC Cytotoxicity within the assay endpoint names), cells were plated (75,000/well in a 96-well plate) and then chemical samples added for 1 h before addition of activators, SEB and TSST-1 (20 ng/mL final concentration each). Cells were incubated for 90 h. Then, Alamar Blue (20 uL/well) (Invitrogen, Cat DAL1100) was added for 6 h, and the plates were read with a fluorescence microplate reader at 546/580 nm (excitation/emission). For PBMC proliferation, cells were plated and activated as above but incubated for only 16 h prior to addition of Alamar Blue. Plates were read after 6 h.

**Q.** With CN(CCOc1ccc(CC2SC(=O)NC2=O)cc1)c1ccccn1 (stereo not given) as the compound, how does the outcome read?
**A.** inactive

**Q.** With CC(C)c1ccc(C(C)C)cc1 as the compound, how does the AC50 read?
**A.** 29.4 µM (active)

**Q.** Which outcome does the source give for CCCCCCCCCC=O here?
**A.** inactive

**Q.** With NCCNCCN as the compound, how does the outcome read?
**A.** inactive

**Q.** Which outcome does the source give for OC1OC[C@@H](O)[C@H](O)[C@H]1O (stereo not given in full) here?
**A.** inactive

**Q.** Which AC50 does the source give for CCCCC/C=C/C=C/C=O here?
**A.** 29.5 µM (active)

**Q.** For C=C(C)C(=O)O[C@H]1C[C@@H]2CC[C@@]1(C)C2(C)C, which AC50 is on record?
**A.** 12.2 µM (active)

**Q.** With CC[Si](OC(C)=O)(OC(C)=O)OC(C)=O as the compound, how does the outcome read?
**A.** inactive

**Q.** Which outcome does the source give for Cc1cc(C2(c3cc(C)c(O)cc3C)OS(=O)(=O)c3ccccc32)c(C)cc1O here?
**A.** inactive

**Q.** With CC(=O)/C=C/C1=C(C)CCCC1(C)C as the compound, how does the outcome read?
**A.** inactive

**Q.** Which outcome does the source give for CCc1c(C)cc(N)c(CC)c1N here?
**A.** inactive

**Q.** Which outcome does the source give for C[C@H]1C[C@@H]2[C@H]([C@@H](O)C[C@@]3(C)[C@H]2CC[C@]3(O)C(=O)CO)[C@@]2(C)C=CC(=O)C=C12 here?
**A.** inactive

**Q.** With O=C(O)C[C@H](O)C[C@H](O)/C=C/c1c(C2CC2)nc2ccccc2c1-c1ccc(F)cc1 as the compound, how does the outcome read?
**A.** inactive

**Q.** For CCCCC(CC)COCCC#N (stereo not given), which outcome is on record?
**A.** inactive

**Q.** Which outcome does the source give for CC(=O)O[C@]1(C(C)=O)CC[C@H]2[C@@H]3C[C@H](C)C4=CC(=O)CC[C@]4(C)[C@H]3CC[C@@]21C here?
**A.** inactive

**Q.** With CNC[C@H](O)c1cccc(O)c1 as the compound, how does the outcome read?
**A.** inactive

**Q.** With CCn1c2ccccc2c2cc(N)ccc21 as the compound, how does the outcome read?
**A.** inactive

**Q.** With C=C[Si](OCC)(OCC)OCC as the compound, how does the outcome read?
**A.** inactive

**Q.** For O=[N+]([O-])c1cc(C(F)(F)F)ccc1Cl, which outcome is on record?
**A.** inactive

**Q.** Which outcome does the source give for COC(=O)c1ccc(C)cc1 here?
**A.** inactive

**Q.** For O=P(c1ccccc1)(c1ccccc1)c1ccccc1, which outcome is on record?
**A.** inactive

**Q.** For CC(=O)[C@H]1CC[C@H]2[C@@H]3CC=C4C[C@@H](O)CC[C@]4(C)[C@H]3CC[C@]12C, which outcome is on record?
**A.** inactive

**Q.** With CC1COc2ccccc2N1C(=O)C(Cl)Cl (stereo not given) as the compound, how does the outcome read?
**A.** inactive

**Q.** For Cc1ccc2n[nH]nc2c1, which outcome is on record?
**A.** inactive

**Q.** Which outcome does the source give for OC[C@H]1O[C@H](O[C@]2(CCl)O[C@H](CCl)[C@@H](O)[C@@H]2O)[C@H](O)[C@@H](O)[C@H]1Cl here?
**A.** inactive

**Q.** Which outcome does the source give for CC(=O)Nc1ccccc1O here?
**A.** inactive

**Q.** For C#C[C@]1(O)CC[C@H]2[C@@H]3CCC4=Cc5oncc5C[C@]4(C)[C@H]3CC[C@@]21C, which outcome is on record?
**A.** inactive

**Q.** For Cc1ccc(O)c(C(C)(C)C)c1, which AC50 is on record?
**A.** 36.7 µM (active)

**Q.** For BrC1CCC(Br)C(Br)CCC(Br)C(Br)CCC1Br (stereo not given), which outcome is on record?
**A.** inactive

**Q.** Which outcome does the source give for C=CCOC(=O)CCC1CCCCC1 here?
**A.** inactive

**Q.** For Nc1cc([N+](=O)[O-])ccc1Cl, which outcome is on record?
**A.** inactive

**Q.** Which outcome does the source give for N#Cc1ccc(CC(=NNC(=O)Nc2ccc(OC(F)(F)F)cc2)c2cccc(C(F)(F)F)c2)cc1 here?
**A.** inactive

**Q.** Which outcome does the source give for CC(=O)OCCC(C)CC(C)(C)C (stereo not given) here?
**A.** inactive

**Q.** For O=C=NC1CCC(CC2CCC(N=C=O)CC2)CC1 (stereo not given), which AC50 is on record?
**A.** 3.97 µM (active)

**Q.** With CCC(=O)OCc1ccccc1 as the compound, how does the outcome read?
**A.** inactive

**Q.** With O=C(O)c1cn(-c2ccc(F)cc2)c2cc(N3CCNCC3)c(F)cc2c1=O as the compound, how does the outcome read?
**A.** inactive

**Q.** Which AC50 does the source give for O=C1OC2(c3cc(Br)c(O)c(Br)c3Oc3c2cc(Br)c(O)c3Br)c2c(Cl)c(Cl)c(Cl)c(Cl)c21 here?
**A.** 4.1 µM (active)

**Q.** With COc1cc(C=O)ccc1OC(=O)C(C)C as the compound, how does the outcome read?
**A.** inactive

**Q.** With CCCCCCCCC=O as the compound, how does the outcome read?
**A.** inactive

**Q.** With CC(C)Oc1ccccc1O as the compound, how does the outcome read?
**A.** inactive

Reference: PubChem BioAssay (EPA / NIEHS)
